The campaign covered roughly 5,500 compounds. About 2,000 (36%) were called active. Roughly 18% stayed inconclusive and do not appear here. Cut-off read from the data, not from the text of the source: active = normalized growth mostly below about 0.91 (no sharp cut-off); inconclusive = no clear call, values can overlap the other calls; inactive = mostly above about 0.92. The list shows a part of the results.
Assay: chemical genetic growth profiling, strain panel (AID 1159580);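 note: tested at 20 µM; growth read once vehicle control cultures reached saturation at 30 °C; 1 = growth at the plate median or of vehicle wells; lower values mean less growth of the strain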
Conditions: growth OD
[1] = S. cerevisiae deletion strains, locus YAL013W, strain DEP1, stronger effect = lower value
[2] = S. cerevisiae deletion strains, locus YBR229C, strain ROT2, stronger effect = lower value
[3] = S. cerevisiae deletion strains, locus YCL061C, strain MRC1, stronger effect = lower value
[4] = S. cerevisiae deletion strains, locus YDL101C, strain DUN1, stronger effect = lower value
[5] = S. cerevisiae deletion strains, locus YDL134C, strain PPH21, stronger effect = lower value
[6] = S. cerevisiae deletion strains, locus YDR150W, strain NUM1, stronger effect = lower value
[7] = S. cerevisiae deletion strains, locus YEL061C, strain CIN8, stronger effect = lower value
[8] = S. cerevisiae deletion strains, locus YGR078C, strain PAC10, stronger effect = lower value
[9] = S. cerevisiae deletion strains, locus YHR030C, strain SLT2, stronger effect = lower value
[10] = S. cerevisiae deletion strains, locus YHR087W, strain rtc3, stronger effect = lower value
[11] = S. cerevisiae deletion strains, locus YJR043C, strain POL32, stronger effect = lower value
[12] = S. cerevisiae deletion strains, locus YJR075W, strain HOC1, stronger effect = lower value
[13] = S. cerevisiae deletion strains, locus YLR039C, strain RIC1, stronger effect = lower value
[14] = S. cerevisiae deletion strains, locus YLR058C, strain SHM2 (second series), stronger effect = lower value
[15] = S. cerevisiae deletion strains, locus YLR085C, strain ARP6, stronger effect = lower value
[16] = S. cerevisiae deletion strains, locus YLR262C, strain YPT6, stronger effect = lower value
[17] = S. cerevisiae deletion strains, locus YML094W, strain GIM5, stronger effect = lower value
[18] = S. cerevisiae deletion strains, locus YMR219W, strain ESC1, stronger effect = lower value
[19] = S. cerevisiae deletion strains, locus YMR263W, strain SAP30, stronger effect = lower value
[20] = S. cerevisiae deletion strains, locus YNL153C, strain GIM3, stronger effect = lower value
[21] = S. cerevisiae deletion strains, locus YNL298W, strain CLA4 (second series), stronger effect = lower value
[22] = S. cerevisiae deletion strains, locus YNL322C, strain KRE1, stronger effect = lower value
[23] = S. cerevisiae deletion strains, locus YNR030W, strain Alg12, stronger effect = lower value
[24] = S. cerevisiae deletion strains, locus YOL006C, strain TOP1, stronger effect = lower value
[25] = S. cerevisiae deletion strains, locus YPL055C, strain LGE1, stronger effect = lower value
[26] = S. cerevisiae deletion strains, locus YPL241C, strain CIN2, stronger effect = lower value
[27] = S. cerevisiae deletion strains, locus YPR135W, strain CTF4, stronger effect = lower value

Measured: normalized growth

Clc1cccc(-c2csc(Nc3cccnc3)n2)c1
inactive: [1] 0.935 | [2] 0.998 | [3] 0.957 | [4] 1.04 | [5] 0.997 | [6] 0.954 | [7] 0.993 | [8] 0.979 | S. cerevisiae deletion strains, locus YGR229C, strain SMI1, stronger effect = lower value 1 | [9] 0.729 | [10] 0.974 | S. cerevisiae deletion strains, locus YJL187C, strain SWE1, stronger effect = lower value 0.957 | [11] 0.921 | [12] 0.978 | [13] 0.951 | [14] 0.99 | [15] 0.839 | [16] 1 | [17] 0.971 | [18] 0.992 | [19] 0.914 | [20] 0.971 | [21] 0.881 | [22] 1 | [23] 0.968 | [24] 0.979 | [25] 0.839 | [26] 0.915 | [27] 0.884 | S. cerevisiae strains, strain wild type, stronger effect = lower value 0.997

Clc1ccc(-c2csc(-c3ccno3)n2)s1
inactive: [1] 0.942 | [2] 0.958 | [3] 0.985 | [4] 0.915 | [6] 1.01 | [8] 0.96 | [10] 0.954 | [11] 1.01 | [12] 0.929 | [17] 0.868 | [19] 0.952 | S. cerevisiae deletion strains, locus YMR307W, strain GAS1, stronger effect = lower value 0.702 | S. cerevisiae deletion strains, locus YNL128W, strain TEP1, stronger effect = lower value 0.939 | [20] 1 | [21] 0.899 | [22] 0.97 | [23] 0.9 | [25] 0.851 | [27] 0.741
active: [5] 0.565 | [7] 0.89 | [9] 0.484 | [13] 0.57 | [14] 0.932 | [15] 0.644 | [16] 0.777 | [18] 0.937 | [24] 0.655 | [26] 0.81

Clc1ccc(-c2csc(Nc3ccccc3)n2)s1
active: S. cerevisiae deletion strains, locus YDL214C, strain PRR2, stronger effect = lower value 0.382 | S. cerevisiae deletion strains, locus YDR477W, strain SNF1, stronger effect = lower value 0.24 | S. cerevisiae deletion strains, locus YER123W, strain YCK3, stronger effect = lower value 0.354 | S. cerevisiae deletion strains, locus YER133W, strain GLC7, stronger effect = lower value 0.363 | S. cerevisiae deletion strains, locus YFR019W, strain FAB1, stronger effect = lower value 0.593 | S. cerevisiae deletion strains, locus YGR040W, strain KSS1, stronger effect = lower value 0.311 | S. cerevisiae deletion strains, locus YGR052W, strain FMP48, stronger effect = lower value 0.203 | S. cerevisiae deletion strains, locus YGR092W, strain DBF2, stronger effect = lower value 0.33 | [9] 0.146 | S. cerevisiae deletion strains, locus YHR079C, strain IRE1, stronger effect = lower value 0.452 | S. cerevisiae deletion strains, locus YHR082C, strain KSP1, stronger effect = lower value 0.23 | S. cerevisiae deletion strains, locus YHR205W, strain SCH9, stronger effect = lower value 0.273 | S. cerevisiae deletion strains, locus YJL095W, strain BCK1, stronger effect = lower value 0.224 | S. cerevisiae deletion strains, locus YJL157C, strain FAR1, stronger effect = lower value 0.434 | S. cerevisiae deletion strains, locus YJR066W, strain TOR1 (second series), stronger effect = lower value 0.471 | S. cerevisiae deletion strains, locus YJR066W, strain TOR1, stronger effect = lower value 0.276 | S. cerevisiae deletion strains, locus YKL048C, strain ELM1, stronger effect = lower value 0.771 | S. cerevisiae deletion strains, locus YKL067W, strain YNK1, stronger effect = lower value 0.521 | S. cerevisiae deletion strains, locus YKL101W, strain HSL1, stronger effect = lower value 0.451 | S. cerevisiae deletion strains, locus YKL203C, strain TOR2, stronger effect = lower value 0.385 | S. cerevisiae deletion strains, locus YLR113W, strain HOG1, stronger effect = lower value 0.216 | S. cerevisiae deletion strains, locus YLR133W, strain CKI1, stronger effect = lower value 0.39 | S. cerevisiae deletion strains, locus YLR403W, strain SFP1, stronger effect = lower value 0.332 | S. cerevisiae deletion strains, locus YML070W, strain DAK1, stronger effect = lower value 0.408 | S. cerevisiae deletion strains, locus YMR205C, strain PFK2 (second series), stronger effect = lower value 0.578 | S. cerevisiae deletion strains, locus YNL020C, strain ARK1, stronger effect = lower value 0.419 | S. cerevisiae deletion strains, locus YNL183C, strain NPR1, stronger effect = lower value 0.148 | S. cerevisiae deletion strains, locus YNL307C, strain MCK1 (second series), stronger effect = lower value 0.28 | S. cerevisiae deletion strains, locus YOL136C, strain PFK27, stronger effect = lower value 0.453 | S. cerevisiae deletion strains, locus YOR061W, strain CKA2, stronger effect = lower value 0.414 | S. cerevisiae deletion strains, locus YOR119C, strain RIO1, stronger effect = lower value 0.409 | S. cerevisiae deletion strains, locus YOR231W, strain MKK1, stronger effect = lower value 0.435 | S. cerevisiae deletion strains, locus YPL031C, strain PHO85, stronger effect = lower value 0.295 | S. cerevisiae deletion strains, locus YPL153C, strain RAD53, stronger effect = lower value 0.438 | S. cerevisiae deletion strains, locus YPL204W, strain HRR25, stronger effect = lower value 0.435 | S. cerevisiae deletion strains, locus YPL256C, strain CLN2, stronger effect = lower value 0.289
inactive: S. cerevisiae deletion strains, locus YAR019C, strain CDC15, stronger effect = lower value 0.933 | S. cerevisiae deletion strains, locus YBL105C, strain PKC1, stronger effect = lower value 0.933 | S. cerevisiae deletion strains, locus YBR135W, strain CKS1, stronger effect = lower value 0.929 | S. cerevisiae deletion strains, locus YBR136W, strain MEC1, stronger effect = lower value 0.923 | S. cerevisiae deletion strains, locus YBR160W, strain CDC28, stronger effect = lower value 0.925 | S. cerevisiae deletion strains, locus YDL017W, strain CDC7, stronger effect = lower value 0.928 | S. cerevisiae deletion strains, locus YDL028C, strain MPS1, stronger effect = lower value 0.936 | [4] 0.943 | S. cerevisiae deletion strains, locus YDL108W, strain KIN28, stronger effect = lower value 0.926 | S. cerevisiae deletion strains, locus YDL132W, strain cdc53, stronger effect = lower value 0.94 | S. cerevisiae deletion strains, locus YDR052C, strain DBF4, stronger effect = lower value 0.933 | S. cerevisiae deletion strains, locus YDR054C, strain cdc34, stronger effect = lower value 0.907 | S. cerevisiae deletion strains, locus YDR226W, strain ADK1, stronger effect = lower value 0.936 | S. cerevisiae deletion strains, locus YFL009W, strain cdc4, stronger effect = lower value 0.929 | S. cerevisiae deletion strains, locus YFL029C, strain CAK1, stronger effect = lower value 0.923 | S. cerevisiae deletion strains, locus YFR003C, strain YPI1, stronger effect = lower value 0.933 | S. cerevisiae deletion strains, locus YFR028C, strain CDC14, stronger effect = lower value 0.926 | S. cerevisiae deletion strains, locus YIL147C, strain SLN1, stronger effect = lower value 0.932 | S. cerevisiae deletion strains, locus YJR016C, strain ILV3, stronger effect = lower value 0.925 | S. cerevisiae deletion strains, locus YKL193C, strain SDS22, stronger effect = lower value 0.921 | S. cerevisiae deletion strains, locus YMR001C, strain CDC5, stronger effect = lower value 0.925 | S. cerevisiae deletion strains, locus YMR277W, strain FCP1, stronger effect = lower value 0.921 | S. cerevisiae deletion strains, locus YNL006W, strain LST8, stronger effect = lower value 0.932 | S. cerevisiae deletion strains, locus YNL161W, strain CBK1, stronger effect = lower value 0.923 | S. cerevisiae deletion strains, locus YNL207W, strain RIO2, stronger effect = lower value 0.915 | S. cerevisiae deletion strains, locus YNL222W, strain SSU72, stronger effect = lower value 0.931 | S. cerevisiae deletion strains, locus YOL078W, strain AVO1, stronger effect = lower value 0.926 | S. cerevisiae deletion strains, locus YOR329C, strain SCD5, stronger effect = lower value 0.922 | S. cerevisiae deletion strains, locus YPL209C, strain IPL1, stronger effect = lower value 0.915 | S. cerevisiae deletion strains, locus YPR025C, strain CCL1, stronger effect = lower value 0.926 | S. cerevisiae deletion strains, locus YPR106W, strain ISR1, stronger effect = lower value 0.906 | S. cerevisiae deletion strains, locus YPR111W, strain DBF20, stronger effect = lower value 0.917 | S. cerevisiae deletion strains, strain NNK1, stronger effect = lower value 0.916 | S. cerevisiae deletion strains, strain TSCII, stronger effect = lower value 0.92

Source: PubChem BioAssay AID1159580 (chemical genetic matrix, 2015)
